Data on 36 compounds can be found in PubChem BioAssay AID1259339 (Broad Institute, 2017).

A word on the AC50: it is the midpoint of the concentration-response curve, whichever way the signal moves.

SMILES strings stand for the structures. Values without a mark were called inactive. The source made the active and inactive calls.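 Rule for the calls: active = fitted AC50 no higher than ten times the top tested dose (cut at about 90 µM in these data); inconclusive = flat curve with 30 to 70% signal loss, or bad fit; inactive = AC50 beyond ten times the top dose.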

This assay can be described thus: TruHit bead signal quenchers or artefacts – biochemical, TruHit kit, artefact control, dose response (AID 1259339). Conditions: TruHit alphaLISA kit signal interference counterscreen; series mostly up to 80 µM; activity change, negative = signal loss: at the top concentration. On the technique in general: In Alpha technology, singlet oxygen from a donor bead excites a nearby acceptor bead.
As to `CC(C)(C)c1ccc(-c2nc(C#N)c(NCc3ccncc3)o2)cc1`, the AC50 is 22.1 µM (active). With `COc1ccc(-c2nc(C)c(C(C)=O)n2O)cc1OC`, the “activity change, negative = signal loss” value is 17.2%.

`Cc1cnc(C)c(N2CCN(C(=O)[C@H]3CC[C@@H](N)C3)CC2)n1`: the “activity change, negative = signal loss” value was -0.624%.

For the compound `O=S(=O)(c1ccc2nc(-c3ccco3)c(-c3ccco3)nc2c1)N1CCOCC1`, the AC50 is 26.8 µM (active). In the case of `COc1ccc(NC(=O)c2nc(Nc3ccccc3)c3ccccc3n2)cc1`, the “activity change, negative = signal loss” value is -15.3%. On to `Cc1ccc(-c2nn(-c3ccccc3)cc2CN(Cc2ccccc2)C(=O)CCC(=O)O)o1`, for which the AC50 was 53.7 µM (active).

With `COc1ccc(-c2nnc(-c3nc(Nc4ccc(NC(C)=O)cc4)c4ccccc4n3)o2)cc1`, the AC50 is more than 160 µM. Regarding `NC(=O)C1(N2CCCCC2)CCN(c2ncc(NC(=O)c3ccccc3F)cc2C(=O)O)CC1`, the “activity change, negative = signal loss” value is -1.2%. For the compound `Cc1ccc(C(=O)Nc2ccc(N3CCC(C(N)=O)(N4CCCCC4)CC3)c(C(=O)O)c2)cc1`, the “activity change, negative = signal loss” value was -6.04%. On to `O=S(=O)(Nc1nccs1)c1ccc(-n2cccc2)cc1`, for which the AC50 is 18.8 µM (active). On the same count and under the same terms, next, `c1coc(-c2cn3ccc4ccccc4c3n2)c1`: 81.7 µM (active). Consider `CC(C(=O)N1CCCC1)N1CCN(c2ccccc2O)CC1` (stereo unspecified), for which the “activity change, negative = signal loss” value is -6.37%.

As for `CC(=O)c1sc2nc(-c3ccco3)ccc2c1N`, the AC50 is 43.6 µM (active).

Consider `O=C(O)c1ccccc1/C=N/NC(=O)c1cc(-c2ccco2)nc2ccccc12`, for which the AC50 is 36 µM (active). For the compound `COc1ccc(S(=O)(=O)c2ccccc2)cc1NS(=O)(=O)c1cccc(C(=O)O)c1`, the “activity change, negative = signal loss” value was -41.6%. On to `c1ccc(-c2nc(-c3ccco3)n3ccccc23)cc1`, for which the AC50 is 27.2 µM (active). Take `O=C(NCc1ccco1)c1c2c(nc3ccccc13)CCC2`: the AC50 was 82.4 µM (active). With `O=C(Nc1nc(-c2ccco2)c(-c2ccco2)s1)C1CCC1`, the AC50 was 4.55 µM (active). For the compound `Cc1ccc(C(=O)Nc2cnc(N3CCC(C(N)=O)(N4CCCCC4)CC3)c(C(=O)O)c2)cc1`, the “activity change, negative = signal loss” value was -47.3%.

Consider `Cc1ccc(-c2nnc(-c3nc(Nc4nc5ccccc5s4)c4ccccc4n3)o2)cc1`, for which the “activity change, negative = signal loss” value is -1.3%. In the case of `COc1cccc(NC(=O)CN(C)C(=O)c2cc3c(s2)CCC3)c1`, the AC50 was 74.6 µM (active). For `COCCC(=O)N1CCCC2(CCN(CCN3CCCC3)C2=O)C1` (stereo unspecified), the “activity change, negative = signal loss” value is 15.8%. On the same count and under the same terms, next, `CCOc1ccccc1NC(=O)N1CCCC(c2nccn2CCOC)C1` (stereo unspecified): -7.56%. `NC(=O)C1(N2CCCCC2)CCN(c2ncc(NC(=O)c3cccc(Cl)c3)cc2C(=O)O)CC1`: the AC50 was more than 160 µM.

Turning to `O=C(Nc1nc(-c2ccco2)c(-c2ccco2)s1)c1ccco1`, the AC50 was 0.98 µM (active). Take `O=C(Nc1nccs1)c1cc(-c2ccco2)nc2ccccc12`: the AC50 is 29 µM (active). Still for that read-out and setting: for `Cc1nc(C)c(C(=O)Nc2ncc([N+](=O)[O-])s2)o1` the value was 40.7 µM (active); for `Cc1ccc(N2NC(c3ccc(Br)cc3)=CCC2=O)cc1`, 66.7 µM (active). Take `Cn1ncc2c(NNC(=O)c3cc(O)cc(O)c3)ncnc21`: the “activity change, negative = signal loss” value was 3.55%. Same read-out and setting: for `O=C(NC1CC1)c1cc(-c2ccco2)nc2ccccc12` the value was -6.19%.

For `O=C(COc1cccnc1[N+](=O)[O-])c1ccc(Cl)s1`, the AC50 is 23.2 µM (active).

As for `NC(=O)C1(N2CCCCC2)CCN(c2ncc(NC(=O)c3cccs3)cc2C(=O)O)CC1`, the “activity change, negative = signal loss” value is 3.86%.

As to `CCCN1CCCn2nc(CNC(=O)[C@H]3CC[C@@H](N)C3)cc2C1`, the “activity change, negative = signal loss” value was -21.6%. The same measure, in the same setting: next, `CN(C)c1ccc(CN2C[C@H]3CC[C@@H]2CN(C(=O)c2ccncc2)C3)cn1`: 8.04%. On to `COc1ccc(S(=O)(=O)N2CCOCC2)cc1NC(=O)c1cccc(-n2cccc2)c1`, for which the AC50 is 36.1 µM (active). For the compound `O=C(Nc1ccc(OCC(=O)N2CCOCC2)cc1)c1cncc(Br)c1`, the “activity change, negative = signal loss” value was 8.89%.
